Laboratory results as given in PubChem BioAssay (NCATS).
Inconclusive results are not listed. The source made the active and inactive calls. Unless noted, calls follow the shape of the dose curve; as a rule, active = well fitted curve in the direction sought with a large enough effect; inconclusive = small, poorly fitted or top-dose-only effect, or another doubt; inactive = no such curve, though single readings can be large; an effect the other way counts as inactive or inconclusive.

What was measured:
[1] = S16 Schwann cell PMP22 intronic element firefly luciferase assay (AID 624032); conditions: S16 rat Schwann cells, PMP22 element FLuc, 24 h; series mostly up to 25.7 µM; also: nearly all actives have a fitted effect of over 30% in size
Summary of the method: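 Rat S16 Schwann cells stably carrying a PMP22 intronic element-driven Fluc reporter were seeded overnight, then exposed to compounds for 24 h at 37 °C. Luminescence was normalized to PTC124 (positive control) and DMSO (0% activity).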

[2] = S16 Schwann cell PMP22 intronic element beta-lactamase assay (AID 624044; calls by dose curve; also: nearly all actives have a fitted effect of over 15% in size); conditions: S16 rat Schwann cells, PMP22 element beta-lactamase FRET, 24 h; series mostly up to 17.1 µM
Summary of the method: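 Beta-lactamase reporter under a PMP22 intronic regulatory element in stable S16 rat Schwann cells; 24 h compound exposure. 460 nm blue signal normalized between DMSO (0%) and potassium clavulanate, with 535 nm FRET tracking viability; curves classed by r2 and response.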

[3] = system: ATS95; test: qHTS profiling for inhibitors of Plasmodium falciparum proliferation (AID 504749); also: nearly all actives have a fitted effect of over 60% in size; conditions: P. falciparum in erythrocytes, SYBR Green DNA, 72 h; series mostly up to 12.8 µM
Summary of the method: (§1)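 Quantitative HTS: compounds pinned into medium, infected erythrocytes added (0.3% parasitemia, 2.5% hematocrit), 72 h culture at 37 C under 5% CO2. Saponin/Triton lysis with SYBR Green I, overnight RT, then fluorescence read.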

[4] = system: CP215; test: as above; conditions: P. falciparum in erythrocytes, SYBR Green DNA, 72 h; series mostly up to 28.7 µM
Summary of the method: as §1

[5] = system: CP260; test: as above; conditions: P. falciparum in erythrocytes, SYBR Green DNA, 72 h; series mostly up to 12.8 µM
Summary of the method: as §1

[6] = system: CP266; test: as above; conditions: P. falciparum in erythrocytes, SYBR Green DNA, 72 h; series mostly up to 28.7 µM
Summary of the method: as §1

[7] = system: CP269; test: as above; conditions: P. falciparum in erythrocytes, SYBR Green DNA, 72 h; series mostly up to 12.8 µM
Summary of the method: as §1

[8] = system: CP297; test: as above; conditions: P. falciparum in erythrocytes, SYBR Green DNA, 72 h; series mostly up to 12.8 µM
Summary of the method: as §1

[9] = system: DIV14; test: as above; conditions: P. falciparum in erythrocytes, SYBR Green DNA, 72 h; series mostly up to 12.8 µM
Summary of the method: as §1

[10] = system: DIV17; test: as above; conditions: P. falciparum in erythrocytes, SYBR Green DNA, 72 h; series mostly up to 12.8 µM
Summary of the method: as §1

[11] = system: GB4; test: as above; conditions: P. falciparum in erythrocytes, SYBR Green DNA, 72 h; series mostly up to 12.8 µM
Summary of the method: as §1

[12] = system: ICS; test: as above; conditions: P. falciparum in erythrocytes, SYBR Green DNA, 72 h; series mostly up to 12.8 µM
Summary of the method: as §1

[13] = system: P94_40; test: as above; conditions: P. falciparum in erythrocytes, SYBR Green DNA, 72 h; series mostly up to 12.8 µM
Summary of the method: as §1

[14] = system: W2; test: as above; conditions: P. falciparum in erythrocytes, SYBR Green DNA, 72 h; series mostly up to 12.8 µM
Summary of the method: as §1

[15] = target: Guanine nucleotide-binding protein G(i) subunit alpha-1 (Homo sapiens) (UniProt P63096); test: qHTS Assay for Inhibitors of RGS12 GoLoco Motif Activity (Green Fluorophore) (AID 879); conditions: Galphai1/FITC-RGS12 GoLoco peptide, fluorescence polarization; series mostly up to 57.1 µM;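 also: negative values mean loss of peptide binding seen as reduced polarization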
Chain of Guanine nucleotide-binding protein G(i) subunit alpha-1 (Homo sapiens) (P63096 whole entry, looked up): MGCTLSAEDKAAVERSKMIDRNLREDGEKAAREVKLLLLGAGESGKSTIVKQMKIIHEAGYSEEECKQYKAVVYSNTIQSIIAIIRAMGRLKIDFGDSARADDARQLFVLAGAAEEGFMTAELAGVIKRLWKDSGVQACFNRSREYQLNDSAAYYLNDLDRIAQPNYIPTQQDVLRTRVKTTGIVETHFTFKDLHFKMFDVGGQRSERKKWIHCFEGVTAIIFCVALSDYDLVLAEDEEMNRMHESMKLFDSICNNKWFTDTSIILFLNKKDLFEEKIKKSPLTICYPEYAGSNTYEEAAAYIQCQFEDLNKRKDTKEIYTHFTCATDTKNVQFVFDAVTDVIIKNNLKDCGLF
Summary of the method: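 A drop in FITC polarization marked displacement of the FITC-tagged RGS12 GoLoco peptide (10 nM) from Gαi1 (50 nM). Compounds were incubated 10 min at room temperature in Tris pH 7.5 buffer containing 150 mM NaCl, 0.1 mM GDP and 0.05% NP40; unlabeled peptide titration served as control.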

[16] = target: Pyruvate kinase (Leishmania mexicana) (UniProt Q27686); test: qHTS Validation Assay for Inhibitors of Leishmania Mexicana Pyruvate Kinase (AID 945); conditions: purified L. mexicana pyruvate kinase, enzyme activity, E451W mutant enzyme; series mostly up to 57.5 µM
Chain of Pyruvate kinase (Leishmania mexicana) (Q27686 2-499 E452W): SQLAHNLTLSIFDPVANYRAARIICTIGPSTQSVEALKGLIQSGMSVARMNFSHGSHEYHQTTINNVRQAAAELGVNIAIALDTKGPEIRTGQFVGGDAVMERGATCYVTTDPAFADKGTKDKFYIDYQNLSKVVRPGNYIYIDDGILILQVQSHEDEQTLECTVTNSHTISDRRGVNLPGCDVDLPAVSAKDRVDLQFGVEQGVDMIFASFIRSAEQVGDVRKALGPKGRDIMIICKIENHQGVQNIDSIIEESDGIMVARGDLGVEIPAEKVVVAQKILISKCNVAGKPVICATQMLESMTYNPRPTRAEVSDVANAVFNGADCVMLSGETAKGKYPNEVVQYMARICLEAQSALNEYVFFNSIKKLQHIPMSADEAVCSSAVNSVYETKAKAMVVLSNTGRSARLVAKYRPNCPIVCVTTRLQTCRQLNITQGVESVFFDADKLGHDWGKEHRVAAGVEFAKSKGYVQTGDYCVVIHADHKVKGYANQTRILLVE
Summary of the method: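 Eight-point qHTS titrations; enzyme 0.2 nM LmPYK (E451W mutant); substrates 0.5 mM PEP, 0.1 mM ADP; 7 mM MgCl2; 1 h room temperature; PKLight luminescence normalized to neutral control.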

[17] = target: Pyruvate kinase PKM (Homo sapiens) (UniProt P14618); test: qHTS Assay for Activators of Human Muscle Pyruvate Kinase (AID 954; active = well fitted curve in the direction sought with a large enough effect, not every such curve was filed as active); conditions: purified human muscle pyruvate kinase, luciferase-coupled luminescence, 1 h; series mostly up to 57.5 µM
Chain of Pyruvate kinase PKM (Homo sapiens) (P14618 whole entry, looked up): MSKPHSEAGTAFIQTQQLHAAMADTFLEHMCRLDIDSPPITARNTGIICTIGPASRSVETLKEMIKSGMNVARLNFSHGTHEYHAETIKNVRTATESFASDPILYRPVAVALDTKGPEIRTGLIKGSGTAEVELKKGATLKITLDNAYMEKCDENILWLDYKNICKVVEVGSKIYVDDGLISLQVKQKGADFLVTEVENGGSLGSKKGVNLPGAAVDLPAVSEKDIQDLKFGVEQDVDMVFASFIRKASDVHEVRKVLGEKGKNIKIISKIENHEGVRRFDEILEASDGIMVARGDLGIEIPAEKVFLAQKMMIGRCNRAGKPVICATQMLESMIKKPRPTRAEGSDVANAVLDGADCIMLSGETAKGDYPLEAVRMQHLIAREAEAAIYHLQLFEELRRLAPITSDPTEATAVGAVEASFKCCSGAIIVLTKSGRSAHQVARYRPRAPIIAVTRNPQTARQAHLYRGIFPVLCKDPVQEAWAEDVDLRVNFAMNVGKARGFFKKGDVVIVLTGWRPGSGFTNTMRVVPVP
Summary of the method: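 PKM2, human, >95% pure, 0.1 nM; PEP 0.5 mM (Km), ADP 0.1 mM; 50 mM imidazole pH 7.2, 50 mM KCl, 0.01% Tween 20, 0.05% BSA; 1 h RT; luciferase luminescence readout.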

[18] = system: CP315; test: qHTS profiling for inhibitors of Plasmodium falciparum proliferation (AID 504749); also: nearly all actives have a fitted effect of over 60% in size; conditions: P. falciparum in erythrocytes, SYBR Green DNA, 72 h; series mostly up to 12.8 µM
Summary of the method: as §1

[19] = system: CP192; test: as above; conditions: P. falciparum in erythrocytes, SYBR Green DNA, 72 h; series mostly up to 28.7 µM
Summary of the method: as §1

[20] = target: Lysosomal acid glucosylceramidase (Homo sapiens) (UniProt P04062); test: Glucocerebrosidase-p2 (AID 348; in the data active = potency below about 10 µM; also: potency is read from the fitted curve at half-maximal effect); conditions: purified GBA, blue fluorogenic substrate, 40 min
Chain of Lysosomal acid glucosylceramidase (Homo sapiens) (P04062 whole entry, looked up): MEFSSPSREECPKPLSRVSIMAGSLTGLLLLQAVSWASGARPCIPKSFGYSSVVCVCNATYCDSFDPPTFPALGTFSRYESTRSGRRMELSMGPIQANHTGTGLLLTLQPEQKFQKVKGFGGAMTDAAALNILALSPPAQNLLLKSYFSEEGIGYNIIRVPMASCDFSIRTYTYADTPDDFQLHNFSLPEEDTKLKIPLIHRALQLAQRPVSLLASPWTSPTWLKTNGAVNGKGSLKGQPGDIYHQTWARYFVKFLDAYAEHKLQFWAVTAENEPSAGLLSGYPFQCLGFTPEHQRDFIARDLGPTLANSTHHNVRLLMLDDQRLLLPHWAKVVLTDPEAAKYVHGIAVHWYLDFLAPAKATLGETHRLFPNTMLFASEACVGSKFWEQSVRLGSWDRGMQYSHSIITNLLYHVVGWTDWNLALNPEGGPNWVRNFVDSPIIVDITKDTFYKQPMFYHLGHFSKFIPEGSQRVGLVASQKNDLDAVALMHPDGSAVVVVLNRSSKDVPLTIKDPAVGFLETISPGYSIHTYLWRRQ
Summary of the method: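 Normal human glucocerebrosidase (0.2 nM) with blue fluorogenic substrate (80 uM final) in citrate/phosphate pH 5.9 with 10mM sodium taurocholate, 0.01% tween-20; 40 min RT, NaOH/glycine stop; fluorescence Ex 365/Em 440; AC50 from a titration from 0.6 nM upwards.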

Measured: Potency

O=c1[nH]cnc2c1ncn2C1OC(CO)C(O)C1O (configuration not stated)
not listed: [15] | [16] | [17] | [18] | [19] | [20]
inactive: all other assays above

C[C@@](N)(Cc1ccc(O)cc1)C(=O)O
inactive: [15] | [16] | [17]

O=C(O)[C@H]1CCCN(CCC=C(c2ccccc2)c2ccccc2)C1
inactive: [15] | [16] | [17]

C[N+]1(C)CCC[C@@H](OC(=O)C(O)(c2ccccc2)c2ccccc2)C1
not listed: [4] | [15] | [16] | [17] | [18] | [19] | [20]
inactive: all other assays above

C/C=C\C(=O)N(CC)c1ccccc1C
not listed: [15] | [16] | [17] | [19] | [20]
inactive: all other assays above

CC1(C)Oc2ccc(C#N)cc2[C@H](N2CCCC2=O)[C@H]1O
not listed: [2] | [5] | [15] | [16] | [17] | [20]
inactive: all other assays above

CCN1C(=O)N[C@@H](c2ccccc2)C1=O
not listed: [3] | [15] | [16] | [17] | [20]
inactive: all other assays above

C[C@@H](C(=O)O)c1ccc(C(=O)c2cccs2)cc1
not listed: [6] | [15] | [16] | [17] | [20]
inactive: all other assays above

CC1(C)S[C@@H]2[C@H](NC(=O)[C@H](C(=O)O)c3ccsc3)C(=O)N2[C@H]1C(=O)O
not listed: [5] | [8] | [15] | [16] | [17] | [20]
inactive: all other assays above

CN[C@@H](CC(C)C)C(=O)N[C@@H]1C(=O)N[C@H](CC(N)=O)C(=O)N[C@@H]2C(=O)N[C@H]3C(=O)N[C@H](C(=O)N[C@H](C(=O)O)c4cc(O)cc(O)c4-c4cc3ccc4O)[C@H](O)c3ccc(c(Cl)c3)Oc3cc2cc(c3O[C@H]2O[C@@H](CO)[C@@H](O)[C@@H](O)[C@@H]2O[C@@H]2C[C@](C)(N)[C@H](O)[C@H](C)O2)Oc2ccc(cc2Cl)[C@@H]1O
not listed: [2] | [15] | [16] | [17] | [20]
inactive: all other assays above

CN[C@@H]1[C@H](O[C@@H]2O[C@H](CO)[C@@H](N)[C@H](O)[C@@H]2O)O[C@H]2C[C@@H](N)[C@@H](O[C@H]3[C@@H](O)[C@H](O)[C@H](N)C[C@@H]3N)O[C@H]2[C@H]1O
not listed: [2] | [15] | [16] | [17] | [19] | [20]
inactive: all other assays above

COc1ccc(CNc2ccnc(-c3ccoc3)n2)c(OC)c1
inactive: [20] > 11.4 µM

COc1ccccc1-c1cc(Nc2ccc(F)cc2)ncn1
inactive: [20] > 11.4 µM

COc1c(O)cc2c(c1O)[C@@H]1O[C@@H](CO)[C@@H](O)[C@@H](O)[C@@H]1OC2=O
not listed: [15] | [16] | [17] | [20]
inactive: all other assays above

CN(C)c1ncc2nc(-c3ccc(Cl)cc3)c(=O)n(Cc3cccs3)c2n1
inactive: [20] > 11.4 µM

Cc1cnc(CNc2cc(-c3ccccc3Cl)ncn2)cn1
inactive: [20] > 11.4 µM

COCCn1c(=O)c(-c2ccccc2)nc2cncnc21
inactive: [20] > 11.4 µM

CCNc1ncc2nc(-c3cn(C)c4ccccc34)c(=O)n(CCC#N)c2n1
inactive: [20] > 11.4 µM

CS(=O)(=O)N1CCC2(CC1)CN(c1ncccn1)C2
inactive: [20] > 11.4 µM

Cc1noc(C)c1C(=O)N1CCC[C@@]2(CCN(Cc3nccs3)C2)C1
inactive: [20] > 11.4 µM

N#Cc1ccc(CN2CCCC3(CCN(C(=O)c4cc(C(F)(F)F)cc(C(F)(F)F)c4)CC3)C2)cc1
inactive: [20] > 11.4 µM

COc1ccc(-n2c(=O)c(-c3cccc(F)c3)nc3cncnc32)cc1
inactive: [20] > 11.4 µM

Fc1ccc(Nc2ncnc3ccc(-c4ccoc4)cc23)cc1
inactive: [20] > 11.4 µM

COc1ccc(C(=O)N2CCC[C@@]3(CCN(Cc4ccccc4OC)C3)C2)cc1
inactive: [20] > 11.4 µM

O=C(Oc1ccccc1)N1CCC2(CCCN(c3cccc(-c4ccccc4)c3)C2)CC1
inactive: [20] > 11.4 µM

Cc1ccccc1-c1cc(N(C)Cc2ccco2)ncn1
inactive: [20] > 11.4 µM

COc1cccc(-c2cc(NCc3ccccc3)ncn2)c1
inactive: [20] > 11.4 µM

O=c1c(-c2cccc(Cl)c2)nc2cncnc2n1Cc1ccccc1Cl
inactive: [20] > 11.4 µM

COc1cccc(Cn2c(=O)c(-c3cc(F)cc(F)c3)nc3cnc(N4CCNCC4)nc32)c1
inactive: [20] > 11.4 µM

COc1ccc(-c2nc3cnc(OC)nc3n(-c3ccc(OC)cc3)c2=O)cc1
inactive: [20] > 11.4 µM

COCCn1c(=O)c(C)nc2cncnc21
inactive: [20] > 11.4 µM

CNc1ccnc(-c2ccccc2C)n1
inactive: [20] > 11.4 µM

O=C(c1cccc(F)c1)N1CCC2(CC1)CCN(c1ccc(-c3ccccc3)cc1)CC2
inactive: [20] > 11.4 µM

CN1CCN(c2ncc3nc(-c4cccc(C#N)c4)c(=O)n(CCC#N)c3n2)CC1
inactive: [20] > 11.4 µM

Cc1nc2cnc(Oc3ccccc3)nc2n(C2CC2)c1=O
inactive: [20] > 11.4 µM

COc1cccc(Nc2ncc3ncc(=O)n(Cc4cccs4)c3n2)c1
inactive: [20] > 11.4 µM

O=c1c(-c2cccs2)nc2cnc(N3CCNCC3)nc2n1Cc1cccs1
inactive: [20] > 11.4 µM

Cc1noc(C)c1-c1ccc2ncnc(Nc3ccccc3)c2c1
inactive: [20] > 11.4 µM

COC(=O)N1CCC2(CCCN(c3ncccn3)C2)CC1
inactive: [20] > 11.4 µM

N#Cc1cccc(-c2nc(NCc3cccs3)c3ccccc3n2)c1
inactive: [20] > 11.4 µM

COc1ccccc1-c1cc(N(C)Cc2ccco2)ncn1
inactive: [20] > 11.4 µM

Cc1cnc(CNc2cc(-c3ccc4c(c3)OCO4)ncn2)cn1
inactive: [20] > 11.4 µM

O=C(c1ccco1)N1CCC2(CCCN(c3ccccn3)C2)CC1
inactive: [20] > 11.4 µM
